Sm TGR inh: blocks Schistosoma mansoni thioredoxin glutathione reductase. Q962Y6. purified TGR, DTNB reduction, TNB absorbance 405 nm. Potency, µM (highest dose often 114 µM), inactives show top-dose activity change, negative = inhibition, most hits filed as inhibitors. hit rate 3% among 360,000; further: potency means the concentration at half of the fitted maximal effect; on the % scale 0 is the no-effect control and ±100 the full control effect; nearly all actives have a fitted effect of over 60% in size
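First, TGR (20 nM dispensed) and NADPH were mixed with compound. Second, a 15 min room-temperature incubation followed. Third, further NADPH and then DTNB were added to start the reaction. Finally, TNB absorbance was monitored kinetically.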
CHX counter: affects cycloheximide protein synthesis inhibition readout, counter-screen. cell reporter, cycloheximide protein synthesis inhibition counterscreen. max response, %. hit rate 12% among 300,000. AID 2314; in the data active means max response mostly above about 13%, no sharp cut-off; inactive means mostly below about 14%; further: read at 38.3 µM for the half of the compounds with a filed dose; 0% is about no effect
NS1 function inh: blocks influenza NS1 protein function; Potency, µM (top dose mostly 46.1 µM), without a hit: at the top dose activity, positive = more growth; hit rate 0.4% among 270,000; calls by dose curve; further: potency means the concentration at half of the fitted maximal effect; actives are rising curves; nearly all actives have a fitted effect of over 50% in size
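OD600 was taken as the measure of yeast growth restored by compound in an NS1-expressing S. cerevisiae strain. Cells had been washed out of glucose medium and diluted 1:100 into galactose -URA medium, pH 6.0.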
Pf growth 48h: P. falciparum growth inhibition at 48 hours (one generation). AID 504832. Potency, µM (top dose mostly 28.7 µM), for inactives: at the highest dose activity change, negative = inhibition, usual class: inhibitors. hit rate 5.9% among 310,000. P. falciparum luciferase growth in erythrocytes, 48 h; further: potency means the concentration at half of the fitted maximal effect; on the % scale 0 is the no-effect control and ±100 the full control effect
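Luminescence readout; reporter = integrated firefly luciferase in P. falciparum. RBC culture at 2% hematocrit, 0.1% parasitemia final, 37 C/5% CO2; decreased signal taken as growth inhibition.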
Pf growth 96h: P. falciparum growth inhibition at 96 hour, primary screen for plastid delayed-death inhibitors. Potency, µM (doses to about 28.7 µM), inactives show at the top dose activity change, negative = inhibition, hits mostly inhibitors. AID 504834. hit rate 6.9% among 320,000. P. falciparum luciferase reporter growth, 96 h; further: potency means the concentration at half of the fitted maximal effect; on the % scale 0 is the no-effect control and ±100 the full control effect
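Plates of compound plus infected erythrocytes (2% hematocrit, 0.05% parasitemia final) incubate 96 hours, 37 C, 5% CO2. Detection reagent added; reduced luminescence from the parasites' luciferase reporter flags inhibition.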
Shiga toxin inh: Shiga toxin inhibition; hit rate 9.2% among 290,000; Vero cells, Shiga toxin protein synthesis inhibition reporter; inhibition, % at 38.7 µM; in the data active means inhibition mostly above about 28%, no sharp cut-off; inactive means mostly below about 43%; further: 0% is about no effect
NS1 inh valid: validation of influenza NS1 protein function inhibitors; activity change, negative = inhibition, % at 32.9 µM; shares compounds with NS1 function inh; influenza NS1 function cell assay, 15-point titration; 1,400 tested, under 10 active; calls by dose curve; further: 0% is about no effect
PR8 titer: influenza virus titer reduction, NS1 project. shares compounds with NS1 function inh. MDCK infected influenza A/PR/8/34, virus titer TCID50; stronger effect = lower value. virus titer (log TCID50), log10 TCID50 at 5 µM. hit rate 30% among 95; call rule not given here
Starred values were filed as active, the others as inactive; ? = inconclusive; . = no result shown; ! = not active in a repeat; [ ] = another dose, or the depositor's remark. Only some compounds are listed: those with a hit (about 21% of all), similar ones and a draw of the others. Unless noted, the call rests on the fitted dose curve; in most records, active means well fitted curve in the direction sought with a large enough effect; inconclusive means small, poorly fitted or top-dose-only effect, or another doubt; inactive means no such curve, though single readings can be large; an effect the other way counts as inactive or inconclusive.

SMILES	Sm TGR inh	CHX counter	NS1 function inh	Pf growth 48h	Pf growth 96h	Shiga toxin inh	NS1 inh valid	others
CCC(C)(C)n1nnnc1C(c1cc2cc(OC)c(OC)cc2[nH]c1=O)N1CCc2ccccc21 (centres undefined)	0.0%	16.7	14.1µM*	1.04µM*	?	17.3	?
COc1cc(NC(=O)Cn2c(=O)cc(C)c3c(C)nn(-c4ccc(C)cc4)c32)cc(OC)c1	0.5%	.	.	.	.	.	.
O=C(CCc1ccc(O)cc1)c1c(O)cc(O)cc1O	9.8%	19.7*	12.6µM*!	?	?	15.1	0.2
CCOc1ccc(NC(=S)N2CCCC2)cc1	?	17.7	5.6%	32.1%	?	19.9	.
O=C(NCCN1C(=O)S/C(=C\c2cccnc2)C1=O)C1=NN(c2ccccc2)C(=O)CC1	-9.3%	-1.6	-3.2%	-7.0%	-0.6%	-4.2	.
FC(F)Oc1ccc(/C=N/c2c(-c3ccc(OC(F)F)cc3)nc3n2CCS3)cc1	-24.7%	13.2	12.6µM*	?	-13.6%	9.2	-15.4
O=C(Nc1ccc(Cl)cc1N1CCOCC1)C1CCCCC1	6.5%	2.9	-1.7%	?	21.3%	-6.1	.
COC(=O)C1=Nc2ccccc2/C1=C\c1c(O)n(-c2ccc(Br)cc2)c(=O)[nH]c1=O	?	1.4	10µM*	13.8%	8.3%	-12.7	-35.0
CC(C)CCOc1ccc(Cn2c(=O)oc3ccccc32)cc1	-0.6%	.	.	.	.	.	.
COC(=O)CN(c1c(C)cccc1C)S(C)(=O)=O	-7.6%	-5.7	-14.1%	23.1%	15.9%	-19.5	.
CC(C)c1c(C(=O)N/N=C/c2ccccc2OCc2c(F)cccc2Cl)nnn1-c1nonc1N	-0.2%	0.3	9.1%	?	-4.6%	-5.5	.
Cn1cccc1/C=N/N1CCN(c2ccccn2)CC1	?	37.6*	?	45.0%	25.1%	61.3*	-22.2
COc1cc(NC(=O)CSc2nc3ccccc3n2-c2ccccc2)c(C)cc1[N+](=O)[O-]	1.9%	-1.6	22.4µM*	11.7µM*	?	-4.2	-3.6	PR8 titer=7.66
Cn1cccc1C(=O)NCc1ccccn1	-1.2%	.	.	0.7%	27.4%	.	.
CN(C)c1ccc(-c2ccc([C@H]3[C@@H]4C=CCC[C@@]4(C)C(=O)N3Cc3ccccc3)c(F)c2)cc1	2.9%	12.0	5.62µM*	9.28µM*	?	-3.8	-27.4
CCN(CC)c1ccc(NC(=O)Cn2nc(C)n3cccc3c2=O)c(C)c1	3.6%	.	.	.	.	.	.
CCOC(=O)c1cnn2c(N)c(C#N)nnc12	-3.6%	-4.4	5.01µM*	15.1%	?	-22.4	-14.8
CCCCN(C)C(=O)CN1C(=O)CCn2nc(-c3cn(C)c4ccccc34)cc21	-3.5%	.	.	.	.	.	.
CCC(CC)C(=O)N1CCc2cc(OC)c(OC)cc2C1COc1ccc2c(C)cc(=O)oc2c1 (centres undefined)	-1.5%	.	.	.	.	.	.
COC(CNC(=O)c1ccc(Cn2c(=S)[nH]c3cc4c(cc3c2=O)OCO4)cc1)OC	10.1%	7.1	6.31µM*	?	?	-19.6	16.0
Cc1cccc(OCC(=O)NCCN2CCOCC2)c1	7.2%	11.7	1.78µM*	?	-7.0%	29.1	-2.5
COC(=O)C1=C(C)N(c2ccccc2)/C(=C/c2ccco2)C1=O	-24.0%	1.4	2.4%	-13.4%	?	-7.4	.
O=C(CSc1ccc(-c2nc3ccccc3[nH]2)cn1)Nc1ccc(S(=O)(=O)N2CCCC2)cc1	15.8%	40.0*	14.1µM*	?	?	32.6*	9.3
CCC(=O)N1c2ccccc2CC1C(=O)NCc1ccc(N(C)C)cc1 (centres undefined)	-0.6%	.	.	.	.	.	.
CCCCOc1cccc(/C=C(\C#N)C(=O)NC2CC2)c1	-0.3%	8.5	-54.1%	0.0%	83.3%	5.3	.
SMILES	Sm TGR inh	CHX counter	NS1 function inh	Pf growth 48h	Pf growth 96h	Shiga toxin inh	NS1 inh valid	others
Cc1ccccc1C(=O)N1CCc2cc(-c3nc(NC(=O)Cc4ccc5c(c4)OCO5)sc3C)ccc21	-0.3%	24.3	?	?	54.1%	11.6	0.9
Cc1cc(C)n2nc(C(=O)N/N=C/c3ccc(Cl)cc3)nc2n1	-16.0%	-1.5	.	6.0%	0.0%	-4.7	.
CCn1c(=O)sc2cc(NC(=O)c3cccc(OC)c3)ccc21	-0.6%	.	.	.	.	.	.
O=C(CN1C(=O)/C(=C\C=C\c2ccccc2)SC1=S)Nc1ccc(F)cc1	-7.8%	3.5	17.8µM*	-5.0%	-9.0%	-4.5	-5.2
COc1ccc(N2CCN(c3oc(-c4ccc(COc5cccc(C)c5)o4)nc3C#N)CC2)cc1	-3.6%	.	.	.	.	.	.
C=CCN1CC(c2nc3ccccc3n2CCOc2ccccc2)CC1=O (centres undefined)	-13.3%	-3.4	?	11.7µM*	34.9%	-23.6	-24.5
COc1ccc(-n2c(C)cc(/C=C3\SC(=S)NC3=O)c2C)cc1	2.1%	5.9	-5.4%	0.9%	26.5%	12.9	.
CCn1cc(C(=O)NCCCOC)c(=O)c2cc(S(=O)(=O)N3CCc4ccccc4C3)ccc21	-5.3%	.	.	.	.	.	.
O=C(O)c1cccc(S(=O)(=O)N2CCOCC2)c1	1.2%	-5.7	6.3%	-3.8%	-18.8%	-7.9	.
CN1CC[C@@]2(C)c3cc(O)ccc3N(C)C12 (some centres undefined)	.	.	12.6µM*	.	.	.	0.7
